Outcome and AC50 data for six compounds are collected here from PubChem BioAssay (EPA / NIEHS).

SMILES strings stand for the structures. “And” between values parts separate entries of the source, which are not always exact repeats. Equal entries are not always repeated. The source made the active and inactive calls. The calls were made as follows: active = hit-call score of the fitted dose curve at least 0.9, where 1 is the maximum; inactive = score below 0.9.

Read-out in experiment [1]: Monokine induced gamma interferon (MIG), CXCL9 (gene 4283)
The experiment can be described thus: BSK_hDFCGF_MIG: BioMAP Diversity Plus: hDFCGF Assay for Monokine induced gamma interferon (MIG) Biomarker Activity (AID 2283063). Conditions: primary human foreskin fibroblasts; actives raise or lower the signal. The essentials: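 Human primary foreskin fibroblasts in the hDFCGF system, exposed to test chemical for 24 h; MIG measured by ELISA. Bidirectional curve fitting against DMSO negative control as activity baseline.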

Read-out in experiment [2]: Vascular cell adhesion molecule 1 (VCAM1), VCAM1 (gene 7412)
Kind of experiment: BSK_hDFCGF_VCAM1: BioMAP Diversity Plus: hDFCGF Assay for Vascular cell adhesion molecule 1 (VCAM1) Biomarker Activity (AID 2283065).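 As to AC50: VCAM-1 protein level quantified by ELISA after 24 h chemical exposure.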 Conditions: primary human foreskin fibroblasts; actives raise or lower the signal. The essentials:
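ELISA readout of VCAM-1 on human dermal fibroblast primary cultures, 24 h after chemical exposure. Gain or loss of signal fitted in both directions against DMSO baseline.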

Read-out in experiment [3]: Plasminogen activator inhibitor-1 (PAI1), SERPINE1 (gene 5054)
The experiment can be described thus: BSK_hDFCGF_PAI1: BioMAP Diversity Plus: hDFCGF Assay for Plasminogen activator inhibitor-1 (PAI1) Biomarker Activity (AID 2283066). As to conditions: primary human foreskin fibroblasts; actives raise or lower the signal. The essentials: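 Human skin fibroblast cultures receive chemical for 24 h before PAI-1 is measured by ELISA; signal changes are fitted bidirectionally against DMSO-treated wells.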

Read-out in experiment [4]: Intercellular Adhesion Molecule 1 (ICAM1), ICAM1 (gene 3383)
The experiment can be described thus: BSK_KF3CT_ICAM1: BioMAP Diversity Plus: KF3CT Assay for Intercellular Adhesion Molecule 1 (ICAM1) Biomarker Activity (AID 2283067). As to conditions: primary human keratinocytes with fibroblasts; actives raise or lower the signal. Put shortly: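 Cell-surface ICAM-1 was measured by ELISA 24 h after dosing primary human skin keratinocytes co-cultured with fibroblasts. Parallel SRB staining tracked overt cytotoxicity. Gain or loss of signal was fitted relative to DMSO.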

Read-out in experiment [5]: Interferon-gamma inducible Protein 10 (IP10), CXCL10 (gene 3627)
Kind of experiment: BSK_KF3CT_IP10: BioMAP Diversity Plus: KF3CT Assay for Interferon-gamma inducible Protein 10 (IP10) Biomarker Activity (AID 2283068). Conditions: primary human keratinocytes with fibroblasts; actives raise or lower the signal. Put shortly:
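Signal is secreted/surface IP-10 by ELISA in a human primary skin co-culture of keratinocytes and foreskin fibroblasts, taken 24 h post-dosing; DMSO served as negative control.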

Experiment [6] can be described thus: BSK_KF3CT_SRB: Viability Assessment in the BioMAP Diversity Plus: KF3CT Assay (AID 2283069).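 Also: read 24 h after compound addition.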 As to conditions: primary human keratinocytes with fibroblasts. Put shortly: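 Overt cytotoxicity is assessed as total protein by sulforhodamine B staining in parallel human skin co-cultures at 24 h after dosing. DMSO serves as negative control and baseline.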
Read-out in experiment [7]: Interleukin-1 alpha (IL1a), IL1A (gene 3552)
The experiment can be described thus: BSK_KF3CT_IL1a: BioMAP Diversity Plus: KF3CT Assay for Interleukin-1 alpha (IL1a) Biomarker Activity (AID 2283070). As to conditions: primary human keratinocytes with fibroblasts; actives raise or lower the signal. Put shortly:
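Readout is IL-1a level by ELISA, compared bidirectionally with DMSO as baseline. Cells: human keratinocytes co-cultured with foreskin fibroblasts, harvested 24 h post-dose.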

Read-out in experiment [8]: TIMP metallopeptidase inhibitor 2 (TIMP2), TIMP2 (gene 7077)
Kind of experiment: BSK_KF3CT_TIMP2: BioMAP Diversity Plus: KF3CT Assay for TIMP metallopeptidase inhibitor 2 (TIMP2) Biomarker Activity (AID 2283071). Conditions: primary human keratinocytes with fibroblasts; actives raise or lower the signal. Put shortly: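 Measurements come from ELISA detection of TIMP-2 at 24 hours in a dosed human keratinocyte and foreskin fibroblast co-culture. DMSO serves as negative control and baseline.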

Read-out in experiment [9]: C-C motif chemokine 2 (Homo sapiens) (UniProt P13500)
The experiment can be described thus: BSK_KF3CT_MCP1: BioMAP Diversity Plus: KF3CT Assay for Monocyte Chemoattractant Protein 1 (MCP1/CCL2) Biomarker Activity (AID 2283073). Conditions: primary human keratinocytes with fibroblasts; actives raise or lower the signal. Put shortly: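 ELISA read-out of MCP-1, 24 h post-dose, in primary human skin keratinocytes co-cultured with fibroblasts. Parallel SRB staining monitors cytotoxicity; changes fitted both directions relative to DMSO.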

Read-out in experiment [10]: Matrix Metallopeptidase 9 (MMP9), MMP9 (gene 4318)
Kind of experiment: BSK_KF3CT_MMP9: BioMAP Diversity Plus: KF3CT Assay for Matrix Metallopeptidase 9 (MMP9) Biomarker Activity (AID 2283074).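 As to AC50: MMP9 protein level quantified by ELISA in the co-culture.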 Conditions: primary human keratinocytes with fibroblasts; actives raise or lower the signal. Put shortly: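 Values come from bidirectional fitting relative to DMSO of MMP-9 levels, which were measured by ELISA. Measurements were taken 24 h after chemical dosing of a keratinocyte and foreskin fibroblast co-culture.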

Read-out in experiment [11]: urokinase plasminogen activator (uPA), PLAU (gene 5328)
Kind of experiment: BSK_KF3CT_uPA: BioMAP Diversity Plus: KF3CT Assay for urokinase plasminogen activator (uPA) Biomarker Activity (AID 2283075). As to conditions: primary human keratinocytes with fibroblasts; actives raise or lower the signal. Put shortly: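 Values derive from bidirectional fitting against DMSO controls. Keratinocyte/foreskin fibroblast co-cultures received chemical; 24 h later uPA was detected by ELISA, with SRB total-protein staining in parallel wells for overt cytotoxicity.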

Read-out in another experiment: CD40, CD40 (gene 958)
The experiment can be described thus: BSK_LPS_CD40: BioMAP Diversity Plus: LPS Assay for CD40 Biomarker Activity (AID 2283076). As to conditions: primary human HUVEC with PBMC; actives raise or lower the signal. Put shortly:
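In the LPS system of human endothelial cells with peripheral blood mononuclear cells, CD40 levels were read by ELISA 24 h post-treatment. Signal changes in either direction were fitted against the DMSO baseline, with parallel SRB protein staining.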

Read-out in experiment [12]: E-selectin (Homo sapiens) (UniProt P16581)
The experiment can be described thus: BSK_LPS_Eselectin: BioMAP Diversity Plus: LPS Assay for Eselectin Biomarker Activity (AID 2283077). As to conditions: primary human HUVEC with PBMC; actives raise or lower the signal. Put shortly:
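E-selectin ELISA on LPS-stimulated endothelial cell/PBMC co-cultures, read 24 h post-treatment; gains and losses fitted against DMSO. Parallel SRB staining (0.1% SRB after 10% TCA fixation, 560 nm) flags overt cytotoxicity.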

Read-out in experiment [13]: Interleukin-8 (IL8), CXCL8 (gene 3576)
The experiment can be described thus: BSK_LPS_IL8: BioMAP Diversity Plus: LPS Assay for Interleukin-8 (IL8) Biomarker Activity (AID 2283078). Conditions: primary human HUVEC with PBMC; actives raise or lower the signal. Put shortly: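 ELISA read-out of IL-8 after 24 h chemical treatment of LPS-activated endothelial/PBMC human primary co-cultures. Changes either up or down relative to DMSO; overt cytotoxicity checked by sulforhodamine B staining in parallel wells.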

Experiment [14] can be described thus: BSK_LPS_SRB: Viability Assessment in the BioMAP Diversity Plus: LPS Assay (AID 2283079).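 Also: total protein by sulforhodamine B absorbance as a cytotoxicity measure; measured one day after compound addition.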 Conditions: primary human HUVEC with PBMC. Put shortly: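 SRB viability endpoint: cells fixed with 10% TCA, stained with 0.1% SRB, read at 560 nm, 24 h post-dose. HUVEC/PBMC co-culture; signal change in either direction scored relative to DMSO.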
Read-out in experiment [15]: Interleukin-1 alpha (IL1a), IL1A (gene 3552)
The experiment can be described thus: BSK_LPS_IL1a: BioMAP Diversity Plus: LPS Assay for Interleukin-1 alpha (IL1a) Biomarker Activity (AID 2283080). Conditions: primary human HUVEC with PBMC; actives raise or lower the signal. The essentials:
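Readout is IL-1a level by ELISA, 24 h post-dose, fitted as gain or loss relative to DMSO. System: LPS-activated human primary co-culture of vascular endothelium and peripheral blood mononuclear cells, with parallel SRB total-protein cytotoxicity.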

Read-out in experiment [16]: Monocyte Chemoattractant Protein-1 (MCP1), CCL2 (gene 6347)
The experiment can be described thus: BSK_LPS_MCP1: BioMAP Diversity Plus: LPS Assay for Monocyte Chemoattractant Protein-1 (MCP1) Biomarker Activity (AID 2283081).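 As to AC50: secreted MCP-1 protein quantified by ELISA in culture supernatant.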 Conditions: primary human HUVEC with PBMC; actives raise or lower the signal. The essentials: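 Secreted MCP-1 read by ELISA at 24 h post-dosing in an LPS-activated co-culture of endothelial cells with peripheral blood mononuclear cells. Fits run in both directions, DMSO as baseline; parallel SRB staining tracks overt cytotoxicity.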

Read-out in experiment [17]: Transforming growth factor beta 1 (TGFb1), TGFB1 (gene 7040)
The experiment can be described thus: BSK_KF3CT_TGFb1: BioMAP Diversity Plus: KF3CT Assay for Transforming growth factor beta 1 (TGFb1) Biomarker Activity (AID 2283072). As to conditions: primary human keratinocytes with fibroblasts; actives raise or lower the signal. The essentials:
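TGF-b1 ELISA on a 24 h dosed co-culture of human keratinocytes and foreskin fibroblasts; cytotoxicity tracked in parallel cultures by SRB staining.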

Experiment [18] can be described thus: BSK_LPS_PGE2: BioMAP Diversity Plus: LPS Assay for Prostaglandin E2 (PGE2) Biomarker Activity (AID 2283082). As to conditions: primary human HUVEC with PBMC; actives raise or lower the signal. Put shortly: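 Primary human endothelial cells and blood mononuclear cells, co-cultured with LPS, receive test chemical; PGE2 ELISA follows at 24 h, with SRB-stained parallel cultures flagging cytotoxicity.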

Sequence of E-selectin (Homo sapiens) (P16581 whole entry, looked up): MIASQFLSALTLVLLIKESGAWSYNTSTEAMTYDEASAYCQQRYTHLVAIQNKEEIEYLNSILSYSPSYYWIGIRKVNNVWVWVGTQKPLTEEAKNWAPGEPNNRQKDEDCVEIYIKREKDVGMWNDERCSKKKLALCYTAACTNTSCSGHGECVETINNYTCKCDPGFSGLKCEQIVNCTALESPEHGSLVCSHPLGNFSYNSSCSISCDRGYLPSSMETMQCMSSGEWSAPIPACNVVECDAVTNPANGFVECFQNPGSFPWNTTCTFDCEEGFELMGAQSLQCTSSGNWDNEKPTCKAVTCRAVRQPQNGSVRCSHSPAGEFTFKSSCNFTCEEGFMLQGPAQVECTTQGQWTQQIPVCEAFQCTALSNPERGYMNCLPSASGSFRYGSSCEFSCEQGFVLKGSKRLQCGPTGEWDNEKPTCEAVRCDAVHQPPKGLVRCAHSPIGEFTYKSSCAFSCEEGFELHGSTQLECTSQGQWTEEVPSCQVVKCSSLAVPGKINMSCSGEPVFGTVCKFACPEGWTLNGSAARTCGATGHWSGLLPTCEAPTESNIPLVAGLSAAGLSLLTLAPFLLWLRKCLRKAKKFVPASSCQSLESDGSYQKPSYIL

In the case of `O=CN1CCOCC1`, the result in experiment [1], in [2], in experiment [3], in experiment [4], in experiment [5] and in experiment [6] was inactive. The outcome in [7] is “inactive”; in experiment [8], “inactive”; in [9], “inactive”; in [10] it was “inactive”; in experiment [11], “inactive”; with CD40, CD40 (gene 958) it was “inactive”. Further, the result in experiment [12], in experiment [13], in [14], in experiment [15] and in [16] was inactive.
`CCCCOC(=O)CCCCCCCC(=O)OCCCC`: the result in experiment [1], in experiment [2], in experiment [3], in experiment [4], in experiment [5] and in experiment [6] was inactive. The result in experiment [7], in experiment [8], in experiment [17], in [9], in experiment [10] and in [11] was inactive. Also, the outcome in the experiment with CD40, CD40 (gene 958) was “inactive”; in experiment [12] it was “inactive”; in [13] it was “inactive”; in [14], “inactive”; in [15], “inactive”; in experiment [16], “inactive”. The result in experiment [18] was inactive.
`CCCCCCC(CO)CCCC` (stereo unspecified): the AC50 in experiment [1] was 34 µM (active) and 30.5 µM (active); in experiment [2] it was 32.5 µM (active) and 36.7 µM (active); in experiment [3], 29.9 µM (active) and 36.3 µM (active); in experiment [4], 32.9 µM (active) and 37.4 µM (active); in experiment [5] it was 38.1 µM (active) and 36.7 µM (active); in experiment [6], 35.6 µM (active) and 36.1 µM (active). In addition, the AC50 is 33.4 µM (active) and 30.3 µM (active) in [7]; 35.1 µM (active) and 35.2 µM (active) in experiment [8]; 32.9 µM (active) and 36.2 µM (active) in experiment [9]; 35.1 µM (active) and 36.4 µM (active) in [10]; 30.5 µM (active) and 36.6 µM (active) in experiment [11]. The outcome was “inactive” with CD40, CD40 (gene 958); “inactive” in experiment [12]; “inactive” in experiment [13]; “inactive” in experiment [14]; “inactive” in [15]; “inactive” in experiment [16].
Consider `Oc1c(Cl)cc(Cl)c(Cl)c1Cc1c(O)c(Cl)cc(Cl)c1Cl`, for which the AC50 in experiment [1] is 3.45 µM (active); in [2], 2.22 µM (active); in experiment [3], 338 nM (active); in experiment [4] it was 3.14 µM (active); in [5], 2.4 µM (active); in experiment [6], 5.15 µM (active). Besides, the AC50 in experiment [7] was 1.83 µM (active); in experiment [8] it was 1.79 µM (active); in [17], 2.81 µM (active); in experiment [9] it was 5.44 µM (active); in experiment [10] it was 740 nM (active); in experiment [11], 2.99 µM (active). The AC50 is 6.43 µM (active) in the experiment with CD40, CD40 (gene 958); 22.8 µM (active) in experiment [12]; 15.3 µM (active) in experiment [13]; 14.1 µM (active) in experiment [14]; 9.2 µM (active) in experiment [15]; 32.5 µM (active) in [16].
As to `IC(I)I`, the outcome in experiment [1], in [2], in experiment [3], in experiment [4], in [5] and in [6] was inactive. For the same compound, the result in experiment [7], in experiment [8], in experiment [17], in experiment [9], in [10] and in [11] was inactive. Further, the outcome in the experiment with CD40, CD40 (gene 958) was “inactive”; in [12], “inactive”; in [13] it was “inactive”; in experiment [14], “inactive”; in experiment [15], “inactive”; in experiment [16], “inactive”.
Regarding `CC=Cc1ccc(OCC)c(O)c1`, the result in experiment [1], in [2], in experiment [3], in experiment [4], in [5] and in experiment [6] was inactive. Moreover, the outcome in experiment [7], in experiment [8], in experiment [17], in experiment [9], in [10] and in experiment [11] was inactive. Moreover, the outcome in the experiment with CD40, CD40 (gene 958) was “inactive”; in [12] it was “inactive”; in experiment [14] it was “inactive”; in experiment [15], “inactive”; in experiment [16], “inactive”.
